High-throughput results: PubChem, several laboratories
The list is not random: actives were taken first. Their share in the collection is about 12%.
Arbovirus inh = antivirals against arbovirus infection; inhibition, % at 10 µM; 200,000 compounds, 0.37% hits; AID 1251; arbovirus infection cell-based antiviral screen; in the data active means inhibition above about 30%
L major viab = reduces viability of Leishmania major promastigotes. inhibition, % at 10 µM. 200,000 compounds, 9% hits. resazurin fluorescence viability; in the data active means inhibition above about 50%;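 further: promastigotes grown with compound for 44 hours at 28 °C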
WT yeast gro inh = growth inhibition of WT yeast, mitochondrial fusion screen; mitochondrial fusion phenotypic screen, WT strain; AID 1362; 190,000 compounds, 2.1% hits; inhibition, % at 10 µM; in the data active means inhibition above about 58%; tested in S. cerevisiae
CHOP inh = inhibitors of CHOP induction in ER stress response; inhibition, % at 10 µM; 220,000 compounds, 3.8% hits; CHO-K1 CHOP-promoter luciferase, tunicamycin-induced, 15-18 h;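 active means compounds that reduced the stress-induced luciferase reporter signal by more than about 70% of percent inhibition, limit read from the data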;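 further: 0% = tunicamycin plus vehicle and 100% = wells without tunicamycin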
* marks the source's active call; other numbers are inactive results; x = no result shown.

SMILES | Arbovirus inh | L major viab | WT yeast gro inh | CHOP inh
CN(C)C(=O)CCSc1nnc(-c2ccco2)o1 | 13 | -17 | -12 | 32
COc1ccc(S(=O)(=O)Nc2ccc3cn[nH]c3c2)cc1C | 2 | 20 | -4 | 25
Cc1ccc(C)c(NC(=S)N2CCC(N(C)CC3CCCO3)CC2)c1 (centres undefined) | 1 | 91* | -5 | 2
O=S(=O)(NCc1ccccc1)c1cccc2cccnc12 | 5 | 64* | -1 | 23
Clc1ccc(-c2csc(Nc3ccccc3)[n+]2Cc2ccco2)c(Cl)c1 | -12 | 36 | 72* | 17
CC(C)c1ccc(Nc2nnc(SCC(=O)Nc3ncc(S(=O)(=O)c4ccc([N+](=O)[O-])cc4)s3)s2)cc1 | -14 | -3 | -13 | 23
CCc1nnc(NC(=O)Cc2ccc(Br)cc2)s1 | 2 | 0 | -21 | 11
COCCNC(=O)Cn1nc(C)c([N+](=O)[O-])c1C | -2 | -8 | -19 | -16
COC(=O)c1ccccc1NC(=O)c1cc(-c2ccc(O)cc2)on1 | 48* | -6 | -22 | -37
COc1ccc2cc(CN(CC3CCCO3)C(=S)NCc3ccco3)c(=O)[nH]c2c1 (centres undefined) | -2 | 18 | 2 | 20
Cc1ccc(CN2CCN(/N=C/c3ccc(C(F)(F)F)cc3)CC2)cc1 | 5 | 37 | 28 | 35
Cc1c(C#N)c(NC(=O)CCl)n(Cc2ccc(F)cc2)c1C | -9 | 92* | -12 | -92
CCOC(=O)C1(CCOc2ccccc2)CCN(Cc2cccc3c2OCO3)CC1 | 5 | 91* | 18 | 27
COc1ccc(C2OC(=O)CC2C(=O)NCc2ccccc2Cl)cc1OC (centres undefined) | 17 | 19 | -4 | 8
CC(C)CCNc1nc(-c2ccco2)c2c(c1C#N)CCCC2 | 6 | 3 | 28 | 29
CCCSc1ccc(-c2nn(-c3ccccc3)cc2/C=C(/C#N)C(=O)NCCCOC)cc1 | -4 | 86* | -5 | 15
O=C(O)COCC(=O)Nc1ccc(-n2cnnn2)cc1 | 11 | -8 | 14 | 8
CCOc1cc(/C=C/C(=O)O)ccc1OCCO | 5 | 10 | 2 | -8
Cc1cccc(NC(=S)N2CCn3cccc3C2c2cccnc2)c1 (centres undefined) | -2 | 89* | 10 | 13
COc1ccc(/C=C/c2nc(-c3ccccc3O)n(-c3ccccc3)n2)cc1 | -8 | -4 | 7 | 61
Cc1ccc(-n2nc(C)c(/C=N/NC(=O)c3cccnc3)c2Cl)cc1 | -3 | 57* | -19 | -10
COc1cc(-c2nnc(COC(=O)c3cc(C)nc4ccc(C)cc34)o2)cc(OC)c1OC | -1 | 3 | -2 | 20
Cc1cccc(C)c1NC(=O)c1ccc([N+](=O)[O-])s1 | -32 | 99* | -23 | -14
CC#C[C@]1(O)CC[C@H]2[C@@H]3CCC4=CC(=O)CCC4=C3[C@@H](c3ccc(N(C)C)cc3)C[C@@]21C | -10 | 36 | 87* | 20
O=C(O)c1ccc(OCCn2ccnc2)cc1 | 0 | -4 | -10 | -4
SMILES | Arbovirus inh | L major viab | WT yeast gro inh | CHOP inh
Cc1ccc(Oc2ccc(C(F)(F)F)cc2[N+](=O)[O-])c([N+](=O)[O-])n1 | x | x | x | 7
O=C(COC(=O)c1cc(=O)[nH]c(=O)[nH]1)Nc1cccc(S(=O)(=O)N2CCCCC2)c1 | 6 | -3 | -24 | -8
Cc1ccc(S(=O)(=O)Nc2ccc(S(=O)(=O)Nc3ncccn3)cc2)cc1 | -9 | -4 | -2 | 11
COc1cc(S(=O)(=O)N(Cc2cccnc2)Cc2cccc(OC)c2OC)ccc1-n1cnnn1 | x | x | x | -6
CCCCNC(=O)COC(=O)c1ccc(F)cc1Cl | 2 | -3 | -11 | -2
COc1ccc(CN(C)Cc2nc3scc(-c4ccccc4)c3c(=O)[nH]2)cc1OC | -6 | 63* | 4 | 20
Cc1cc(C)nc(N/N=C2/CCCC/C2=C\c2ccccc2)n1 | 7 | 100* | 30 | 10
COc1cccc(N(C(=O)c2ccco2)C(C(=O)NC2CCCC2)c2cccnc2)c1 (centres undefined) | 2 | -2 | 3 | 48
COc1ccc(C2CC(c3ccccc3)=NN2c2ccc(/C=N/NC(=O)c3ccncc3)cc2)cc1 (centres undefined) | -23 | 16 | 20 | -9
Cc1[nH]n(-c2ccccc2)c(=O)c1N=Nc1ccc2c(c1)OCCO2 | 12 | -6 | 13 | -10
O=C(Nc1ccccc1)NC1CCN(Cc2ccccc2)CC1 | -2 | 29 | -10 | 5
CCCCCCn1c(=O)c(F)cn(Cc2ccc(OC)c([N+](=O)[O-])c2)c1=O | -10 | 91* | 19 | 25
CC(C)Nc1oc(Cc2cccc3ccccc23)nc1C#N | 5 | 10 | 5 | 31
CC(=O)N(C)c1ccc(NC(=S)NCC(C)C)cc1 | -3 | -4 | -14 | -1
Cc1ccc(-c2nnc3n2N=C(c2ccccc2)CS3)cc1 | 4 | -4 | -7 | 15
Cc1ccc(C)c(N2CCN(CCCNC(=O)Cn3cccc3C(=O)c3ccccc3C)CC2)c1 | -30 | 93* | 80* | 51
Cc1cc(Nc2ccccc2)nn1C(=O)c1ccc(Cl)cc1 | 5 | -1 | 80* | 77*
Cc1ccc2cc(CCNC(=O)c3ccc(C)c([N+](=O)[O-])c3)c(=O)[nH]c2c1 | 7 | -1 | -1 | 49
O=C(NC1=NCCS1)c1sc2cc(Cl)cc(Cl)c2c1Cl | 4 | 76* | 15 | 70
CCCOc1ccccc1C1CC(=O)Nc2cc3c(cc21)OCCO3 (centres undefined) | -15 | 98* | 19 | x
CCCCCCCCCC[n+]1cccc2c3ccccc3ccc21 | -30 | 100* | 80 | 106*
C[C@H](O)CC1=C[C@H](O)[C@@H](C)OC1=O | 5 | -11 | 2 | 22
CCN(CC)S(=O)(=O)c1cc(NC(=O)C(=O)c2c(-c3ccccc3)cc3ccccn23)ccc1C | -10 | 91* | 12 | 34
O=C(Nc1cc(S(=O)(=O)Nc2ccccc2Cl)ccc1O)c1cc2c(s1)CCCC2 | x | x | x | 54
COc1ccc(OC)c(N2Cc3cc(C)c(C)cc3C2)c1 | 12 | 86* | 4 | -20
SMILES | Arbovirus inh | L major viab | WT yeast gro inh | CHOP inh
Cn1c(C(=O)OC(C(=O)NC(C)(C)C)c2cccnc2)cc2sccc21 (centres undefined) | -1 | 95* | -15 | 4
CCc1ccc(NC(=S)N2CCCC(C(F)(F)F)C2)cc1 (centres undefined) | -5 | 96* | 39 | 30
CC/C(=N\NC(N)=O)c1ccc(OC(F)F)cc1 | x | x | x | 0
CNC(=S)N/N=C/C1=CCC2CC1C2(C)C (centres undefined) | -4 | 97* | 18 | -1
Cc1[nH]nc2c1C(C1CC=CCC1)C(C#N)=C(N)O2 (centres undefined) | 5 | 100* | 9 | x
O=C(CCC1CCCN(Cc2cccc3c2OCO3)C1)NCc1ccc(F)c(F)c1 (centres undefined) | -6 | 87* | 10 | 6
O=C(CSc1ccccn1)Nc1nc2ccc(Br)cc2s1 | -1 | -4 | x | 58
COCCOC(=O)C1=C(C)OC(N)=C(C#N)C1c1cc2cccc(C)c2nc1Cl (centres undefined) | 8 | -1 | -5 | -24
O=C1C(c2ccncc2)=C(O)c2ccccc21 | 2 | 2 | 16 | 12
